The target in assay [1] is Cytochrome P450 1A2 (Homo sapiens) (UniProt P05177). As to the kind of experiment: p450-cyp1a2 (AID 410; calls by dose curve; note: potency is the fitted concentration of half-maximal effect). In short, it runs like this:
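Luminescent demethylation readout: Luciferin-ME (100uM, equal to Km) turned over by 20nM CYP1A2 for 60 min at room temperature after NADPH regeneration addition, following 10 min compound preincubation. Normalization used 57 uM furafylline as full inhibition.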

The target in assay [2] is Glucocorticoid receptor (Homo sapiens) (UniProt P04150). As to the kind of experiment: GR-EFC Redistribution (AID 451; calls by dose curve; note: potency is the fitted concentration of half-maximal effect). Particulars: CHO-K1 GR-EFC translocation, beta-gal luminescence, 2 h. In short, it runs like this:
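CHO-K1 cells expressing nuclear EA and GR-ED fragments of b-gal; compounds titrated up to 46 uM final, 2 h at 37 C. GR nuclear translocation read as complemented b-gal luminescence after 1 h RT detection.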

Assay [3] concerns the target Mitogen-activated protein kinase 10 (Mus musculus) (UniProt Q61831). The assay can be described thus: JNK3 AlphaScreen Assay (AID 530; active = well fitted curve in either direction with a large enough effect, not every such curve was filed as active;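 note: kinase came from lysate of stimulated human HepG2 cells; signal reports phosphorylation of biotinylated GST-cJun 1-79 at Ser73 with 10 µM ATP; % is set by controls: 0 for no effect and ±100 for the full control effect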). In short, it runs like this:
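Activity was read by AlphaScreen after JNK3-containing HepG2 lysate (cytokine pre-activated) phosphorylated biotinylated GST-cJun with 10 uM ATP at room temperature. Phospho-Ser73 cJun antibody with Protein-A acceptor beads provided detection.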

Assay [4] deals with Cytochrome P450 3A4 (Homo sapiens) (UniProt P08684). The assay can be described thus: qHTS Assay for Activators of Cytochrome P450 3A4 (AID 885). Note: nearly all actives have a fitted effect of over 65% in size. The gist of the method: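 Luminescent readout of luciferin formed from 25 uM Luciferin-PPXE (KM level) by 20 nM CYP3A4 in 200 mM KPO4, with 60 min NADPH-driven reaction at room temperature after 10 min compound exposure. Ketoconazole (57 uM) defined 100% inhibition.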
Chain of Cytochrome P450 3A4 (Homo sapiens) (P08684 whole entry, looked up): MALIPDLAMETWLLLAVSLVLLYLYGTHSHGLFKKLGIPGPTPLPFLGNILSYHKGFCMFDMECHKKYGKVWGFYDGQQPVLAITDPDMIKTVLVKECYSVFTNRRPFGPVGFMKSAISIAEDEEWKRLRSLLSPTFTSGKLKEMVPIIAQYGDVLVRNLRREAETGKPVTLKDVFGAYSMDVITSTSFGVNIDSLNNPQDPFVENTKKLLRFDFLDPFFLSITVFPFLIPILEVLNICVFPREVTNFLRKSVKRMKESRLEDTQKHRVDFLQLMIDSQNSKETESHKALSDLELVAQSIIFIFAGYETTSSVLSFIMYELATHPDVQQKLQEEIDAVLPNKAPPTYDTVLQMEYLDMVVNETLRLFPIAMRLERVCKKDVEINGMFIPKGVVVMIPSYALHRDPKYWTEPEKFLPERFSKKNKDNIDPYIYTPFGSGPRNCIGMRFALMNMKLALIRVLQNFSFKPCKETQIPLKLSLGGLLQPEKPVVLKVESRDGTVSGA

The nature of assay [5]: Confirmation and Secondary Assay for Modulators of Hemoglobin Beta Chain Splicing at IVS2 654 locus (AID 910).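 Note: HeLa cells stably carrying EGFP split by mutant beta-globin IVS2-654 intron; % of control where 0% means no effect.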 The gist of the method: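 HeLa cells stably expressing EGFP interrupted by β-globin IVS2-654 intron, seeded overnight in Opti-MEM/2% FCS, then treated 2 days at 37 °C. Restored splicing read as total peak GFP intensity per well by laser scanning cytometry (488 nm excitation, 500–520 nm emission); 500 nM antisense PNA as control.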

A short description of assay [6]: Confirmation and Secondary Assay for Modulators of Hemoglobin Beta Chain Splicing at IVS2 705 locus (AID 930).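 Note: HeLa cells stably expressing the EGFP-705 splicing reporter; GFP fluorescence per well restored by corrected splicing of the IVS2-705 intron in EGFP; % of control where 0% means no effect.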 In short, it runs like this: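 HeLa IVS2-705 EGFP reporter cells, 500/well, compound 2 d at 37C; correct splicing yields fluorescent EGFP. Control: 500 nM antisense PNA. Read-out: total peak GFP intensity.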
The nature of assay [7]: qHTS Assay for Lipid Storage Modulators (AID 1519; calls by dose curve). The settings on record: Drosophila S3 cells, BODIPY lipid droplet/cell ratio, laser cytometry, cells loaded with oleic acid. The gist of the method:
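Cells seeded at 5,000 per well were treated with compounds over a concentration series and loaded with oleic acid (400 uM, as added). Lipid droplet fluorescence (488 nm excitation, 500-530 nm channel) was read by laser-scanning cytometry and normalized to 20 uM Triacsin C.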
A general note: qHTS replaces the single test concentration by a dilution series.

The target of assay [8] is Ubiquitin carboxyl-terminal hydrolase 1 (Homo sapiens) (UniProt O94782). As to the kind of experiment: Inhibitors of USP1/UAF1: Pilot qHTS (AID 504865).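 Note: rhodamine fluorescence freed from ubiquitin-rhodamine substrate followed over time; top concentration of the series differs between compounds; % is set by controls: 0 for no effect and ±100 for the full control effect; nearly all actives have a fitted effect of over 35% in size.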 The gist of the method:
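USP1/UAF1 complex (1nM) preincubated with compound 15 min at room temperature, then Ub-Rho substrate (150nM final) added. Fluorescence read kinetically at 480/540 nm, 6 reads every 60 seconds. Buffer: 50mM HEPES pH 7.8, 0.5mM EDTA, 0.1 mg/ml BSA, 1mM TCEP, 0.01% Tween-20.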

The target in assay [9] is Calcium and integrin-binding protein 1 (Homo sapiens) (UniProt Q99828). The assay can be described thus: Primary qHTS for Identification of Calcium Integrin Binding Protein 1 (CIB1) Competitor (AID 1508620). Note: top concentration of the series differs between compounds; % is set by controls: 0 for no effect and ±100 for the full control effect. The gist of the method: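 Fluorescence polarization competition: GST-tagged CIB1 (1 uM final) preincubated with compound 15 min at room temperature, then FITC-labelled alphaIIb peptide (100 nM final) added. After 15 min at room temperature, polarization read at Ex 480/Em 540.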
Chain of Calcium and integrin-binding protein 1 (Homo sapiens) (Q99828 whole entry, looked up): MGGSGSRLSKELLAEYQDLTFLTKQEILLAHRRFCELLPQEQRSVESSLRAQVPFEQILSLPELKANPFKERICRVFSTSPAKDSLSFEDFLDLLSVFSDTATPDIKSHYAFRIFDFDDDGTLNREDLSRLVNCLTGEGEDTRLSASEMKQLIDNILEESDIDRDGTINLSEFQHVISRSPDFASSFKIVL

A short description of assay [10]: Primary qHTS for small molecule stabilizers of the endoplasmic reticulum resident proteome: Secreted ER Calcium Modulated Protein (SERCaMP) assay (AID 1508630). Note: % is set by controls: 0 for no effect and ±100 for the full control effect. In short, it runs like this: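 The SH-SY5Y reporter protocol was run at 3 concentrations up to 38.3 uM (primary) or 11 concentrations (follow-up): 16 h compound, 100 nM thapsigargin for 4 h, then extracellular luciferase luminescence.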

The nature of assay [11]: NFAT Signaling Pathway (AID 444; active = well fitted curve in either direction with a large enough effect, not every such curve was filed as active;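 note: carbachol stimulus at about its EC50 of 1 µM final; % is set by controls: 0 for no effect and ±100 for the full control effect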). The settings on record: Jurkat NFAT-bla M1, carbachol, beta-lactamase ratio, 5 h; at 7.69 µM (top of the series) unless noted. In short, it runs like this: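 Jurkat cells with NFAT-driven β-lactamase reporter and co-expressed M1 receptor, stimulated with carbachol (final 1 uM, ~EC50), compound titration, 5 h at 37 °C. CCF4 loaded 1 h at RT; 460/530 nm ratio gave %activity and AC50.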

The nature of assay [12]: Stat Signaling Pathway (AID 446; active = well fitted curve in either direction with a large enough effect, not every such curve was filed as active). The settings on record: ME-180 (cervical carcinoma) SIE beta-lactamase reporter, IL-6 stimulated, 5 h; at 7.69 µM (top of the series) unless noted. In short, it runs like this: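 FRET read-out (405 nm excitation, 460/530 nm emission) of a beta-lactamase reporter under a STAT-inducible element in ME-180 cervical carcinoma cells. Cells with compound receive 40 pM IL-6 for 5 h. Values are normalised to AC90 stimulation and AC90 JAK-inhibitor controls.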

For assay [13], the target named is Glucocorticoid receptor (Homo sapiens) (UniProt P04150). The assay can be described thus: GR-GFP Redistribution (AID 450;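 active = compounds whose dose series gives a full or clear partial fitted curve of increased nuclear translocation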; note: potency is the fitted concentration of half-maximal effect). Particulars: U2OS GR-GFP nuclear translocation, laser cytometry, 2 h.
Chain of Glucocorticoid receptor (Homo sapiens) (P04150 whole entry, looked up, the tested form may be a part): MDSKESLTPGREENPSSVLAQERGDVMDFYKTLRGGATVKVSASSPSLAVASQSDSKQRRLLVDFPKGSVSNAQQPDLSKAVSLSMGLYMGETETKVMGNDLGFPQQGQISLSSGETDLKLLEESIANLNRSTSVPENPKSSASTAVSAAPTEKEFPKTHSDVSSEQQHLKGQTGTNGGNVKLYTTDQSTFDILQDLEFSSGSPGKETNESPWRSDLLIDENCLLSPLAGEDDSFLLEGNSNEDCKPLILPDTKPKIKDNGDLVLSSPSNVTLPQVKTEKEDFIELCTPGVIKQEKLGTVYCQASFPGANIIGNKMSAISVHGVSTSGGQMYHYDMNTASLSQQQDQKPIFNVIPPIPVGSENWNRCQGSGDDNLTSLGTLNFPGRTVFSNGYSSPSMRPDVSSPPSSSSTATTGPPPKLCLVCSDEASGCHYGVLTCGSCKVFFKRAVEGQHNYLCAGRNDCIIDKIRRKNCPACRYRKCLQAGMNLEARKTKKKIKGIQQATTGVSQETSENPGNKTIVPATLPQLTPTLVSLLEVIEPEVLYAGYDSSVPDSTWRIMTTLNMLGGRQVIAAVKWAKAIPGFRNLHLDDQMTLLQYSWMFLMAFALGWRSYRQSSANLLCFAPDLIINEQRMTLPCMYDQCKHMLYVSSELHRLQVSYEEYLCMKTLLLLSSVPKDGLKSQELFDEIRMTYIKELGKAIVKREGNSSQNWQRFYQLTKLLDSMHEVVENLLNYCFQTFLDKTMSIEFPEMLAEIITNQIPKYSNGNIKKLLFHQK
The target of assay [14] is 3',5'-cyclic-AMP phosphodiesterase 4B (Homo sapiens) (UniProt Q07343). The assay can be described thus: qHTS Assay for Inhibitors of PDE-IV (AID 607; active = well fitted activation curve with a large enough effect in the main read-out, with a control signal flat, not every such curve was filed as active; note: % of control where 0% means no effect). The gist of the method: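 Cell-based read-out of cAMP via a modified cyclic nucleotide-gated channel and membrane potential dye (535/590 nm) in HEK293 cells expressing PDE4 endogenously. Compounds tested up to 22.9 uM final; 100 uM RO 20-1724 reference.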
Chain of 3',5'-cyclic-AMP phosphodiesterase 4B (Homo sapiens) (Q07343 whole entry, looked up): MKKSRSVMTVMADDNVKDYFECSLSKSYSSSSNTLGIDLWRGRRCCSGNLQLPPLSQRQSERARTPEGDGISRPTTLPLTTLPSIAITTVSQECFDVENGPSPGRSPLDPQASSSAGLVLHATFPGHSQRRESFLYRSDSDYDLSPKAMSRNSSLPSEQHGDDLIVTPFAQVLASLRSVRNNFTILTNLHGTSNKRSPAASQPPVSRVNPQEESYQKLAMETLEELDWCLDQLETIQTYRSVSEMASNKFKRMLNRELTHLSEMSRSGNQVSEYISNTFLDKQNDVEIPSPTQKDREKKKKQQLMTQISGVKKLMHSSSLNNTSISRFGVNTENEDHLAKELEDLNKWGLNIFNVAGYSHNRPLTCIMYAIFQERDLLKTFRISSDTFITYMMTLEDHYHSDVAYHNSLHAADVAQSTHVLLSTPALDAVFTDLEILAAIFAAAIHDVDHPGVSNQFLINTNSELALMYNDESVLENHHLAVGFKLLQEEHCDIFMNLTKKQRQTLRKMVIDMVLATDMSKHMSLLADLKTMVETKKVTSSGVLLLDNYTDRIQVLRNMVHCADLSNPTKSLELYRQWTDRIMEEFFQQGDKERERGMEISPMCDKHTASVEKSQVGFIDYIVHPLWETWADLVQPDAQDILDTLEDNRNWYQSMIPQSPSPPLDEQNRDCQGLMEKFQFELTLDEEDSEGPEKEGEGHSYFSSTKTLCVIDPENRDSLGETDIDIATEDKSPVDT

In assay [15] the target is Cytochrome P450 3A4 (Homo sapiens) (UniProt P08684). As to the kind of experiment: qHTS Assay for Inhibitors and Substrates of Cytochrome P450 3A4 (AID 884). Note: potency is the fitted concentration of half-maximal effect; nearly all actives have a fitted effect of over 50% in size. The gist of the method: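 Luminescent readout of luciferin produced by CYP3A4 (20 nM) dealkylation of Luciferin-PPXE, 25 uM (its KM). NADPH-driven reaction ran 60 min at RT after 10 min compound preincubation; data scaled to 57 uM ketoconazole as 100% inhibition.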

For assay [16], the target named is Cytochrome P450 2C19 (Homo sapiens) (UniProt P33261). The assay can be described thus: qHTS Assay for Inhibitors and Substrates of Cytochrome P450 2C19 (AID 899). Note: potency is the fitted concentration of half-maximal effect; nearly all actives have a fitted effect of over 60% in size. The gist of the method: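 5 nM human CYP2C19 with 10uM Luciferin-H EGE (at KM) in 50mM KPO4, compound preincubated 10 min at 37C, then NADPH regeneration for 60 min at 37C. Luciferin read by luminescence after detection reagent; normalized to 57uM ketoconazole as full inhibition.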
Chain of Cytochrome P450 2C19 (Homo sapiens) (P33261 whole entry, looked up): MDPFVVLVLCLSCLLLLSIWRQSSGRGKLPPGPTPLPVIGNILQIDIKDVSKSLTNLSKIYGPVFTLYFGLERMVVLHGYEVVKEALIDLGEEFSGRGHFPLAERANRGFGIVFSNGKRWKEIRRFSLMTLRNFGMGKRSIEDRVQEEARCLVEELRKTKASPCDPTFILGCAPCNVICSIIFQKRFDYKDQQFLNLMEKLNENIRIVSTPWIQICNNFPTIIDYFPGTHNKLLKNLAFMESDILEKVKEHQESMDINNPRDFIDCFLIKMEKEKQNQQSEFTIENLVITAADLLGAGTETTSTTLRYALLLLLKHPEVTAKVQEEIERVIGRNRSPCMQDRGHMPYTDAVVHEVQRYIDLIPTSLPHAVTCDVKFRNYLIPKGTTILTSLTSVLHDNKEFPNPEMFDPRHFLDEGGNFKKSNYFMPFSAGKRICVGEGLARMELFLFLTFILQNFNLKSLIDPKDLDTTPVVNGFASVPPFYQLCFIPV

In assay [17] the target is Dual specificity protein kinase CLK4 (Homo sapiens) (UniProt Q9HAZ1). As to the kind of experiment: qHTS Assay for Inhibitors of CDC-like Kinase 4 (ADP-Glo Assay) (AID 1771). Note: potency is the fitted concentration of half-maximal effect; nearly all actives have a fitted effect of over 70% in size. In short, it runs like this:
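ADP production was read by ADP-Glo luminescence after residual ATP depletion, following 1 h room-temperature reaction of 25 nM Clk4, 1 uM ATP and 100 uM RS peptide with MgCl2, EGTA, DTT and Triton X-100.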

For assay [18] the target is unchanged. The assay can be described thus: qHTS Assay for Inhibitors of CDC-like Kinase 4 (ADP-FP Assay) (AID 1795). Note: potency is the fitted concentration of half-maximal effect; nearly all actives have a fitted effect of over 60% in size. In short, it runs like this: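 Recombinant human Clk4 (6.25 nM) phosphorylated RS repeat peptide (100 uM) with 1 uM ATP in Tris pH 7.5/MgCl2/EGTA/DTT/Triton buffer for one hour. ADP was quantified by Transcreener competitive fluorescence polarization against an ADP calibration curve.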

SMILES strings stand for the structures. Inconclusive results are not listed. Activity calls are given as the source filed them. Unless noted, calls come from the whole dose curve; as a rule, active = well fitted curve in the direction sought with a large enough effect; inconclusive = small, poorly fitted or top-dose-only effect, or another doubt; inactive = no such curve, though single readings can be large; an effect the other way counts as inactive or inconclusive. Where only a bound is given, the exact number is not on record here.

Chain of Dual specificity protein kinase CLK4 (Homo sapiens) (Q9HAZ1 whole entry, looked up): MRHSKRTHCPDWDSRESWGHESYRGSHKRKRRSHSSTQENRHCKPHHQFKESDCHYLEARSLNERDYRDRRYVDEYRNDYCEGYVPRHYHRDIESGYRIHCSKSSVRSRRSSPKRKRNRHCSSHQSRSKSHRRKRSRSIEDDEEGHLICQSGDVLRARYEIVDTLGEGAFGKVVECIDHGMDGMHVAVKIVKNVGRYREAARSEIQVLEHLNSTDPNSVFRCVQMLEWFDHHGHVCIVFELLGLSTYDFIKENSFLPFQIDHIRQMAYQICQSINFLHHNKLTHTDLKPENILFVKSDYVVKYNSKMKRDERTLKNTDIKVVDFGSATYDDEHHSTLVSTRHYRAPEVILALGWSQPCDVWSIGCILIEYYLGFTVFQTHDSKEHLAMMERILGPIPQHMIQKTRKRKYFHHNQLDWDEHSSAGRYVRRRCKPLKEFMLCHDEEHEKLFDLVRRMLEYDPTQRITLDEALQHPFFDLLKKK
Chain of Cytochrome P450 1A2 (Homo sapiens) (P05177 whole entry, looked up): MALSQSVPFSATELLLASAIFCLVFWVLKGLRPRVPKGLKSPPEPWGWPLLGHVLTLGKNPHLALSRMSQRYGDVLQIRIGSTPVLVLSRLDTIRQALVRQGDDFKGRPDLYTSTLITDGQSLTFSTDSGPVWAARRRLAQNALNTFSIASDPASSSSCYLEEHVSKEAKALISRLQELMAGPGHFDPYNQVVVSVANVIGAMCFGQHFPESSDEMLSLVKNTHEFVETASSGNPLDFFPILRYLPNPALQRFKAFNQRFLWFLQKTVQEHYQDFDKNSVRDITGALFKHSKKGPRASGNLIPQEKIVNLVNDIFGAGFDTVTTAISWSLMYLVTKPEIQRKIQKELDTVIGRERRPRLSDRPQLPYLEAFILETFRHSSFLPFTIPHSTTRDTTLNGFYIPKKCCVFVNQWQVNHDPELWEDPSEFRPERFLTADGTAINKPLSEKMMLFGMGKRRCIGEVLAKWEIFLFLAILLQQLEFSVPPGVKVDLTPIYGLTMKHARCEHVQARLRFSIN
Chain of Ubiquitin carboxyl-terminal hydrolase 1 (Homo sapiens) (O94782 whole entry, looked up): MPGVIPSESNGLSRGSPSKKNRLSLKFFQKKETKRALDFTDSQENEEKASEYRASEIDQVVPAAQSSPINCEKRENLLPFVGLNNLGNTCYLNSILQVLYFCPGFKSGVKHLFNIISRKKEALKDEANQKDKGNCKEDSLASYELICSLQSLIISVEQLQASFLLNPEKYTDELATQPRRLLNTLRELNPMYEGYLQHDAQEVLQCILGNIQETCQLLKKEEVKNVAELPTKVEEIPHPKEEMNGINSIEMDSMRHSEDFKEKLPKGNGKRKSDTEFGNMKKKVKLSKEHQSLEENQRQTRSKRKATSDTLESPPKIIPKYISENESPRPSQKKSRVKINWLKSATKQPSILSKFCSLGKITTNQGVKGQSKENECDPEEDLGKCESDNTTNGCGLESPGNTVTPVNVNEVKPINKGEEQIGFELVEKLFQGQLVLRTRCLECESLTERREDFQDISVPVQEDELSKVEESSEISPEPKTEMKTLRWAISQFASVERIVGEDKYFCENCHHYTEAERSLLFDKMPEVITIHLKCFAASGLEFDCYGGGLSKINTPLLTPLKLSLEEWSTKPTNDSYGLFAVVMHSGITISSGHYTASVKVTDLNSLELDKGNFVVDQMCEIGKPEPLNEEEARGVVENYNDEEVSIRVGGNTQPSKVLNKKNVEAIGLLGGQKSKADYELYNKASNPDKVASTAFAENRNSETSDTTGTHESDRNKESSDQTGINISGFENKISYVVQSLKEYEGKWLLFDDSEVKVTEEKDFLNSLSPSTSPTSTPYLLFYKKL

With `Cc1cccc(CNc2ncnc3ccc(-c4cccnc4)cc23)c1`, the Potency in assay [1] is 316 nM (active); in assay [2], > 46000 nM (inactive). Also, the molecule was classed as inactive in assay [3], in assay [5] and in assay [6]. Moreover, the Potency result in [4], in [8], in assay [9] and in assay [10] was “inactive” throughout. Also, in assay [7] (at 57.5 µM (top of the series)), the activity change, negative = inhibition is 2.99% (inactive). Also, the max response in [7] (measured here: cell count channel max response) is -7.82%; in [7] (measured here: lipid channel max response), -4.88%.
Turning to `c1cncc(CNc2ncnc3ccc(-c4ccoc4)cc23)c1`, the Potency in assay [1] was 316 nM (active); in assay [13], > 46000 nM (inactive); in [2] it was > 46000 nM (inactive); in [15], 1580 nM (active); in [16] it was 25.1 nM (active); in assay [17], 1580 nM (active). The Potency in assay [18] is 794 nM (active). In addition, the activity change, negative = inhibition in [11] was 2.59% (inactive). The activity, negative = inhibition in assay [12] was -13.4% (inactive). Further, the molecule was classed as inactive in [3]. Further, the Potency result in assay [14], in assay [9] and in assay [10] was “inactive” throughout.

These data come from PubChem BioAssay (NCATS).
